According to PubChem BioAssay (NCATS):
Inconclusive results are not listed. A call without a number means that no potency is given here. A number with no mark means an inactive call. The source made the active and inactive calls. The call rests on the fitted dose curve; in most records, active means well fitted curve in the direction sought with a large enough effect; inconclusive means small, poorly fitted or top-dose-only effect, or another doubt; inactive means no such curve, though single readings can be large; an effect the other way counts as inactive or inconclusive.

Legend:
[1] = target: Aldehyde dehydrogenase, mitochondrial (Homo sapiens) (UniProt P05091); assay: qHTS for Inhibitors of the Aldehyde Dehydrogenase Family (ALDH2) Primary screen (AID 2061308); further: nearly all actives have a fitted effect of over 55% in size
[2] = target: Retinaldehyde dehydrogenase 3 (Homo sapiens) (UniProt P47895); assay: qHTS for Inhibitors of the Aldehyde Dehydrogenase Family (ALDH1A3) Primary screen (AID 2061315)

| SMILES | Potency [1] | Potency [2] | activity change, negative = inhibition [1] | activity change, negative = inhibition [2] |
| --- | --- | --- | --- | --- |
| CCCn1c(-c2ccc(F)cc2)nc2c(NC3CC4CCC(C3)N4C)nc(C)nc21 (configuration not stated) | inactive | inactive |  |  |
| Cc1cc(C)n2ncc(C(=O)NCc3ccco3)c2n1 | inactive | inactive |  |  |
| C=C(C)C(=O)O[C@H]1[C@H]2C(=C)C(=O)O[C@@H]2C[C@@H](C)[C@@H]2O[C@@H]2C(=O)[C@](C)(O)[C@@H]1OC(C)=O | inactive | inactive |  |  |
| Fc1cc(Nc2nc(-c3ccncc3)nc3ccccc23)ccc1-c1cccnc1 | inactive | inactive |  |  |
| Cc1ccc(S(=O)(=O)N2CCN(c3nc(C#N)nc4ccccc34)CC2)cc1 | inactive | inactive |  |  |
| Cc1ccccc1C(C(=O)NC1CCCCC1)N(C(=O)Cn1cnc2ccccc21)c1cccc(F)c1 (configuration not stated) | inactive | inactive |  |  |
| O=C(O)c1ccc(-c2noc(-c3cccc(Cl)c3)n2)cc1 | inactive | inactive |  |  |
| Cc1nc2cc(C(=O)NCc3ccccn3)nn2c(C)c1Cc1cccc(Cl)c1 | inactive | inactive |  |  |
| CCCc1cc(C)n(C)c(=O)c1CN(C)C(=O)c1cc(-c2ccc(N3CCN(C(C)C)CC3)nc2)cc2c1cnn2C(C)C | inactive | inactive |  |  |
| FC(F)(F)c1ccccc1-c1nc(NCC#Cc2cccnc2)c2ccccc2n1 | inactive | inactive |  |  |
| O=C(NCCc1nc2ccccc2n1CCOc1ccc(F)cc1)C1CCCCC1 | inactive | inactive |  |  |
| COc1cc2c(NC3CCN(C(C)C)CC3)nc(N3CCC(F)(F)CC3)nc2cc1OCCCN1CCCC1 | inactive | inactive |  |  |
| N#Cc1cccc(NS(=O)(=O)c2ccc3c(c2)CCC(=O)N3)c1 | inactive | inactive |  |  |
| O=C(c1ccccc1O)N(Cc1ccccc1)Cc1cccs1 | inactive | inactive |  |  |
| COc1cc(Cn2ncc3c4sc(C)cc4n(C)c3c2=O)cc(OC)c1 | inactive | inactive |  |  |
| Cc1ccc(CSc2nnc(-c3cccc4ccccc34)o2)cc1 | inactive | inactive |  |  |
| Cc1cc(C)nc(NC(=S)N2CCN(Cc3c(F)cccc3Cl)CC2)c1 | inactive | inactive |  |  |
| Cc1cc(N[S+](=O)([O-])c2ccc(NC(=O)Cc3ccc4c(c3)OCCO4)cc2)no1 | inactive | inactive |  |  |
| O=C(OCC#CCSc1nnc(-c2cccc3ccccc23)o1)c1ccc(Cl)cc1 | inactive | inactive |  |  |
| O=C(OCC#CCSc1nnc(-c2cccc3ccccc23)o1)c1sc(Cl)c(Cl)c1Cl | inactive | inactive |  |  |
| O=[S+]([O-])(c1ccc2c(c1)OCCO2)N1CCN([S+](=O)([O-])c2c(F)cc(O)cc2F)CC1 | inactive | inactive |  |  |

| SMILES | Potency [1] | Potency [2] | activity change, negative = inhibition [1] | activity change, negative = inhibition [2] |
| --- | --- | --- | --- | --- |
| Nc1ncc(S(=O)(=O)N2CCOCC2)s1 | inactive | inactive |  |  |
| Fc1cccc(CSc2nc3ncc(Br)cc3[nH]2)c1 | inactive | inactive |  |  |
| COc1ccc(COc2ccc(-c3nc4ccccc4[nH]3)cc2)cc1OC | inactive | inactive |  |  |
| Cc1cc2c(s1)c1cnn(Cc3ccccc3F)c(=O)c1n2C(C)C | inactive | inactive |  |  |
| FC(F)(F)c1ccccc1-c1nc(NCc2ccc(Cl)c(Cl)c2)c2ccccc2n1 | inactive | inactive |  |  |
| O=C(NNC(=O)c1nc2ccccc2[nH]1)OCc1ccccc1 | inactive | inactive |  |  |
| Cc1ccc(CNc2ncc(N3CCCCC3)cn2)cc1 | inactive | inactive |  |  |
| O=C(Nc1ccccc1)Nc1ccccc1 | inactive | inactive |  |  |
| O=S(=O)(c1ccc2c(c1)OCCO2)N1CCN(S(=O)(=O)c2ccc(Cl)cc2F)CC1 | inactive | inactive |  |  |
| Cn1c2cc(C#N)sc2c2cnn(Cc3ccc(F)cc3)c(=O)c21 | inactive | inactive |  |  |
| COc1cccc(NC(=S)N2CCN(c3ncc(C(F)(F)F)cc3Cl)CC2)n1 | inactive | inactive |  |  |
| O=C(O)c1ccc(O)c2ncc(N3CCCC3)cc12 | inactive | inactive |  |  |
| N#Cc1ccc(NC(=O)Nc2nnc(-c3ccncc3)s2)cc1 | inactive | inactive |  |  |
| CCOC(=O)c1ccoc1-c1ccc2ncnc(NCc3ccc(C)o3)c2c1 | inactive | inactive |  |  |
| CC(C)Oc1ccccc1C(=O)Nc1nc(-c2ccccc2)cs1 | inactive | inactive |  |  |
| O=C(Nc1ccccn1)c1sc2ccccc2c1Cl | inactive | inactive |  |  |
| COc1ccc2c(c1)Oc1nc(-c3ccc(C)cc3)nc(SCC(=O)Nc3cccc(C(=O)O)c3)c1C2 | inactive | inactive |  |  |
| Cc1cc(NS(=O)(=O)c2ccc3c(c2)CCC(=O)N3)ccc1F | inactive | inactive |  |  |
| c1ccc2c(Nc3ccn[nH]3)nc(-c3ccncc3)nc2c1 | inactive | inactive |  |  |
| Cc1cnc(-c2ccccc2C(C)C)nc1NCc1ccc(C2CCCNC2)cc1 (configuration not stated) | inactive | inactive |  |  |
| Cc1nnc2sc(-c3cccc(NC(=O)c4ccc(-c5cccc(Cl)c5)o4)c3)nn12 | inactive | inactive |  |  |

| SMILES | Potency [1] | Potency [2] | activity change, negative = inhibition [1] | activity change, negative = inhibition [2] |
| --- | --- | --- | --- | --- |
| Cc1ccc(S(=O)(=O)Nc2cnccc2C(=O)Nc2nc(-c3ccc(Oc4ccccc4)cc3)cs2)cc1 | inactive | inactive |  |  |
| COc1ccccc1C1=Nn2c(nnc2-c2ccccc2O)SC1 | inactive | inactive |  |  |
| Fc1ccccc1-c1nc(-c2ccc(-c3nn[nH]n3)cc2)no1 | inactive | inactive |  |  |
| CC(=O)Nc1cccc(-c2csc(Nc3cc(C)ccn3)n2)c1 | inactive | inactive |  |  |
| Cc1ccc(NS(=O)(=O)c2cc3c(cc2NC(C)CO)NC(=O)CC3)cc1C (configuration not stated) | inactive | inactive |  |  |
| COc1ccc(CC(=O)Nc2nc(-c3ccc4c(c3)CCN4C(=O)c3ccccc3C)c(C)s2)cc1 | inactive | inactive |  |  |
| CC[C@]1(O)C[C@H]2CN(CCC3C(=Nc4ccccc43)[C@@](C(=O)OC)(c3cc4c(cc3OC)N(C)[C@H]3[C@@](O)(C(N)=O)[C@H](O)[C@]5(CC)C=CCN6CC[C@]43[C@@H]65)C2)C1 (some centres not stated) | inactive | inactive |  |  |
| Cc1c(P(=S)(c2ccccc2)c2ccccc2)[n+]2ccccc2n1Cc1ccccc1 | inactive | inactive |  |  |
| N#Cc1cccc(-c2ccc(CNc3nc(-c4ccccc4C(F)(F)F)nc4ccccc34)cc2)c1 | inactive | inactive |  |  |
| O=C(NC1CCCc2c1cnn2-c1ccc(F)cc1F)c1cnon1 (configuration not stated) | inactive | inactive |  |  |
| CC1=C(C(=O)Nc2nc3ccccc3s2)C(c2[nH]ncc2Cl)N=C(Nc2nc3ccccc3o2)N1 (configuration not stated) | inactive | inactive |  |  |
| O=S(=O)(NC1CCN(S(=O)(=O)c2ccc3c(c2)OCCO3)CC1)c1c(F)cccc1F | inactive | inactive |  |  |
| Nc1ccc2c(c1)C(=O)NS2(=O)=O | inactive | inactive |  |  |
| O=C(COC(=O)CNC(=O)C1CCCCC1)Nc1ccccc1Cl | inactive | inactive |  |  |
| COc1ccc(C2C3=C(N=CN(CCN4CCOCC4)C3N)Oc3ccccc32)cc1OC (configuration not stated) | inactive | inactive |  |  |
| NC(=O)C1CCN(c2nc(-c3cccc(F)c3)cs2)CC1 | inactive | inactive |  |  |
| COc1ccc(N2C[C@]34C=C[C@H](O3)C(C(=O)O)C4C2=O)cc1 (some centres not stated) | inactive | inactive |  |  |
| N#Cc1nc(NC2CCCC2)c2ncn(-c3cc(F)cc(F)c3)c2n1 | inactive | inactive |  |  |
| Cc1cc(C)nc(NC(=S)N2CCN(c3ccc4cnccc4c3)CC2)c1 | inactive | inactive |  |  |
| CC1=C(C(=O)Nc2ccon2)C2(CCCC2)N=C(Nc2nc3ccccc3o2)N1 | inactive | inactive |  |  |
| CCOC(=O)c1c(CNCc2ccccc2F)c2sc(C)cc2n1C | inactive | inactive |  |  |

| SMILES | Potency [1] | Potency [2] | activity change, negative = inhibition [1] | activity change, negative = inhibition [2] |
| --- | --- | --- | --- | --- |
| CC(=O)c1ccc(-c2csc(N3CCC(C(N)=O)CC3)n2)cc1 | inactive | inactive |  |  |
| O=C(Nc1nc(-c2ccccc2)cs1)c1ccncc1NS(=O)(=O)c1cccs1 | inactive | inactive |  |  |
| CC(C)(C#CCSc1nnc(-c2cccc3ccccc23)o1)OC(=O)c1ccc(F)cc1 | inactive | inactive |  |  |
| O=C(Nc1nnc(-c2ccco2)o1)c1ccc(C(F)(F)F)cc1 | inactive | inactive |  |  |
| N#Cc1cccc(S(=O)(=O)N2CCN(S(=O)(=O)c3ccc4c(c3)OCCO4)CC2)c1 | inactive | inactive |  |  |
| C[C@@H]1O[C@@H](O[C@H]2[C@@H](OC(=O)[C@]34CCC(C)(C)CC3C3=CCC5[C@@]6(C)C[C@H](O)[C@H](O[C@@H]7O[C@H](CO)[C@@H](O)[C@H](O)[C@H]7O[C@@H]7OC[C@@H](O)[C@H](O)[C@H]7O)[C@@](C)(C(=O)O)C6CC[C@@]5(C)[C@]3(C)CC4)OC[C@H](O)[C@@H]2O)[C@H](O)[C@H](O)[C@H]1O[C@@H]1OC[C@@H](O)[C@H](O)[C@H]1O (some centres not stated) |  |  | 6.76% [at 11.2 µM] | 0.185% [at 11.2 µM] |
| Cc1cc(C)nc(NC(=S)N2CCN(c3ccc(Cl)cc3S(C)(=O)=O)CC2)c1 | inactive | inactive |  |  |
| C=CCSc1nnc(-c2cccc3ccccc23)o1 | inactive | inactive |  |  |
| Cc1cn(-c2cccc(NC(=O)c3ccc(C)c(Nc4nccc(-c5cccnc5)n4)c3)c2)cn1 | inactive | inactive |  |  |
| O=C(Nc1ccc(-c2cn[nH]c2)cc1)Nc1nnc(-c2ccncc2)s1 | inactive | inactive |  |  |
| COCCNc1cc2c(cc1[S+](=O)([O-])Nc1ccc(C)c(C)c1)CCC(=O)N2 | inactive | inactive |  |  |
| Cc1ccc(OCCn2c(CCNC(=O)CCN3CCCCC3)nc3ccccc32)cc1 | inactive | inactive |  |  |
| O=C1CCc2cc(S(=O)(=O)Nc3cccc(B(O)O)c3)ccc2N1 | inactive | inactive |  |  |
| Cc1cc2c(s1)c1cnn(Cc3ccc(Cl)c(Cl)c3)c(=O)c1n2C | inactive | inactive |  |  |
| CCCn1c(C)nc2c(NCCCCN(CC)CC)nc(C)nc21 | inactive | inactive |  |  |
| C[C@H](C/C=C/C(C)(C)O)[C@H]1CC[C@@]2(C)[C@@H]3[C@@H](O[C@@H]4O[C@H](CO)[C@@H](O)[C@H](O)[C@H]4O)C=C4C(CC[C@H](O)C4(C)C)[C@]3(C=O)CC[C@]12C (some centres not stated) | inactive | inactive |  |  |
| C[C@@]12CC[C@@H]3[C@@](CC[C@H]4[C@@]3(C)CCC[C@@]4(C)C(=O)O)(CC1=O)C2 | inactive | inactive |  |  |
| O=C(Nc1ccc(Cl)c([N+](=O)[O-])c1)Nc1nnc(C2CCCCC2)s1 | inactive | inactive |  |  |
